The values that follow come from ChEMBL document CHEMBL4513216, “Probing the Open Global Health Chemical Diversity Library for Multistage-Active Starting Points for Next-Generation Antimalarials” (ACS Infect Dis, 2020).

SMILES strings stand for the structures. The campaign covered roughly 69,000 compounds. About 8,600 (12%) showed an effect of 50% or more. The sample holds strong results, similar compounds and a random draw of the others, so the mix is not that of the screen.

The experiment has as its system Plasmodium berghei. The experiment can be described thus: Screen against P. berghei liver stage (PbLuc), transformed with Luciferase, at 10uM. Type of experiment: functional, HepG2. As to conditions: tested at 10 uM.
Consider `CCC1(CC)C(=O)NC(=O)N=C1Nc1ccc(C)cc1`, for which the INHIBITION is reported as 27.5%.

Take `CCO[C@@H]1CN(S(=O)(=O)c2cn(C)cn2)[C@@H]2CCCO[C@@H]21`: the INHIBITION was 2.79%. Take `CCC(Nc1nccc(C2CCCC2)n1)c1ncccc1C` (configuration not stated): the INHIBITION was -24.8%. For the compound `CN(Cc1ccncc1)C1CC2(CCN(c3ncccn3)CC2)C1`, the INHIBITION was 58.7%.

Turning to `O=C(NC[C@]12COC[C@H]1CN(Cc1nccs1)C2)c1ccccc1`, the INHIBITION is recorded as 23.7%. Turning to `CC1CCN(c2nc3cn(-c4ccc5c(c4)OCO5)c(=O)c-3c[nH]2)CC1`, the INHIBITION is reported as 23.5%. As for `CCCN1CCN(C(=O)CCn2nc(C(F)(F)F)c(Br)c2C)CC1`, the INHIBITION is 6.67%. In the case of `Cc1noc(C)c1CN1CC[C@H]2OCC[C@@H](C(=O)NCC3CC3)[C@@H]2C1` it was -3.83%; in that of `O=C1CCC(C(=O)Nc2cnn(-c3ccccc3Br)c2)N1` (configuration not stated), 47%; in that of `Cn1cc(-c2cc(C(F)F)n3nc(CCC(=O)O)nc3n2)cn1`, -24.1%.

Turning to `O=C(c1ccccc1OC1CCCC1)N1CCCC(n2cncn2)C1` (configuration not stated), the INHIBITION stood at 49.8%.

Consider `O=c1c(S(=O)(=O)N2CCCCC2)cccn1Cc1cccnc1`, for which the INHIBITION is given as -37.1%. With `Cc1ccc(C(=O)NC2CCOc3ccccc32)cc1S(C)(=O)=O` (configuration not stated), the INHIBITION was 16.2%. In the case of `CCOc1ccnc(N2CCCN(C(=O)c3cc[nH]c3C)CC2)n1` it was -7.31%. `CC(C)(C)CNC(=O)c1ccc(C(=O)O)cn1`: the INHIBITION was 11.3%. The result for `CCN1CC2(CC1=O)CN(Cc1cnn(C)c1)CCN(C(=O)N(C)C)C2` (configuration not stated) reads 20.9%; that for `CS(=O)(=O)N1CCCC12CCCN(C(=O)c1ccc3[nH]ccc3c1)C2` (configuration not stated), 57.9%; that for `OC(CN1CCN(CC2CC2)CC1)c1ccc(Br)cc1` (configuration not stated), -63.6%. In the case of `CCOC(=O)N1CCN(c2nc(NCCO)c3ccccc3n2)CC1`, the INHIBITION is 6.54%. In the case of `CC(CCCC(C)(C)O)Nc1ccc(-c2nccn2C)nn1` (configuration not stated) it was 60.4%. The result for `CN(C)C1CCN(C(=O)c2cc3c(s2)CCN3C(=O)C2CC2)CC1` reads 49.1%; that for `O=C(c1cccs1)N1CCC(Cn2nc(-c3ccco3)ccc2=O)CC1`, 33.5%. On to `N#Cc1ccc(CNCCc2cc(F)cc3c2OCOC3)cc1`, for which the INHIBITION is listed as 28.8%.

Turning to `CC(C)Oc1ccc(C(=O)NCc2ccnc(N3CCCC3)c2)cn1`, the INHIBITION was found to be 79.9%.

With `COc1ccc2c(c1)OCC(Cc1ccc(N(C)C)nc1)C2` (configuration not stated), the INHIBITION came out at 14.9%. With `CC(C)C(=O)NS(=O)(=O)c1ccc(F)c(C(F)(F)F)c1`, the INHIBITION is recorded as 0.825%. `COc1cc(CN(C)CCc2ccncc2)c(SC)cc1OC`: the INHIBITION came out at 32.7%. As to `Cc1noc(-c2ccnc(N3CCC(N4CCCC4)CC3)c2)n1`, the INHIBITION was 48.5%.

`CCN(C(=O)c1cccc2c1OCO2)c1ccccc1`: the INHIBITION is 55.9%. Consider `CN(C)CCN1C(=O)CO[C@@H]2CN(c3ncc(F)cn3)C[C@H]21`, for which the INHIBITION is given as 17.2%.

As to `CC(=O)Nc1ncc(S(=O)(=O)Nc2ccccc2F)s1`, the INHIBITION is reported as 15.9%. As for `CCSc1nnc([C@@H](N)CC(C)C)o1`, the INHIBITION is listed as -4.56%. With `CN(Cc1cccc(OCCO)c1)Cc1cccc2ncccc12`, the INHIBITION was 76.6%. Turning to `COCC(=O)N1CCN(C(=O)C2(c3ccc(C)c(OC)c3)CC2)CC1`, the INHIBITION was found to be 50.9%. In the case of `CC(=O)Nc1c(C)cnn1Cc1cc(F)ccc1F` it was -8.21%. Regarding `Cc1csc2c(=O)n3c(nc12)CCN(C(=O)c1cccnc1)CC3`, the INHIBITION is 36.4%. The result for `CCCS(=O)(=O)CC(=O)Nc1cc(CC(C)(C)C)n[nH]1` reads -45.9%; that for `CN(Cc1cccnc1)C1CC2(CCN(c3ccccn3)CC2)C1`, 47.8%; that for `Cc1cc(S(C)(=O)=O)c(C)c(S(=O)(=O)NCC2CCC2)c1`, 54.4%. For the compound `CCn1nc(C)cc1C(=O)N1C[C@H]2CCC[C@@]2(COc2ccccn2)C1`, the INHIBITION is listed as -36.9%. Turning to `Cc1cncc(C(=O)N2CCC3(CCCN(c4nncs4)C3)C2)c1` (configuration not stated), the INHIBITION is recorded as 41.2%. In the case of `CCNC(=O)c1ccnc(N2CCCC(COc3ccccc3C)C2)c1` (configuration not stated) it was 30.9%.

On to `Cc1nc(C)n(CC2CCCN(CCc3ccccc3)C2)n1` (configuration not stated), for which the INHIBITION was 38.8%.

`COCCN(Cc1cccc(OCCO)c1)Cc1ccccc1F`: the INHIBITION amounted to 13%. For the compound `CN(C)Cc1cccc(-c2cccnc2C(=O)NCc2ccccn2)c1`, the INHIBITION is recorded as 14.85%.

On to `Cc1cnc(CCN(C)C(=O)c2cccc(N(C)C)c2)s1`, for which the INHIBITION is recorded as 33.7%. With `Cc1cc(C)c(CNC(=O)NC2COc3ccccc3C2)c(=O)[nH]1` (configuration not stated), the INHIBITION is recorded as 10.6%. Turning to `CC(C)c1nsc(N2CCSCC2)n1`, the INHIBITION is listed as -8%. `CCN(CC)S(=O)(=O)N(CC)Cc1ccc2c(c1)OCCO2`: the INHIBITION was determined as -19.9%. As to `Cc1ccc(C(=O)NCCN2CCOCC2)cc1N(C)S(C)(=O)=O`, the INHIBITION is given as 55.5%. In the case of `NCCc1cc(N2CCOCC2)nc(NC2CC2)n1` it was 18.25%. Regarding `CCn1nc(C)c(CNC(=O)c2nnc3ccc(Cl)cc3n2)c1C`, the INHIBITION amounted to 73.1%. Consider `CCC(CC)C(=O)n1ccn(S(=O)(=O)c2ccc(C)cc2)c1=O`, for which the INHIBITION was determined as 14.3%. `Cc1nccc(NCc2cncc3c2CCN(S(C)(=O)=O)C3)n1`: the INHIBITION is given as 59.3%. The result for `N#Cc1ccc(C(=O)N2CC[C@H]3[C@H]2CCN3CC2CCOCC2)cc1` reads -13.4%; that for `CCC(NC(=O)Nc1ccc(OC)c(C)c1)c1ccncc1` (configuration not stated), 26.6%; that for `CCNc1ncc(C(=O)NCc2csc(-c3ncccn3)n2)cn1`, 62.2%. In the case of `Cc1ccc(OCCC(=O)N(C)CC(=O)Nc2cc(C)on2)c(C)c1`, the INHIBITION is 52.2%. For the compound `CS(=O)(=O)NCC(=O)N[C@H]1CN(CC2CC2)C[C@@H]1c1ccccc1`, the INHIBITION came out at 65.3%. As for `COc1cnc(C2(O)CCN(C(=O)c3ccco3)CC2)c(OC)n1`, the INHIBITION was 29.3%. The result for `CSc1cccc(CN(C)C(=O)c2ccc(C3CCCNC3)cc2)c1` (configuration not stated) reads 9.56%; that for `CC(C)NC(=O)c1csc(NC2CC2)n1`, 13.9%.

Turning to `CC1CCCN(C(=O)c2csc(S(N)(=O)=O)c2)CC1` (configuration not stated), the INHIBITION came out at 11.5%. In the case of `Cn1cc(-c2ncc(C(=O)NCCCn3ccccc3=O)s2)cn1` it was 44.9%. Turning to `C=C(C)COc1ccccc1CN1CCC(C(=O)NCC)C1` (configuration not stated), the INHIBITION was found to be 3.06%. Consider `Cc1cc(NCCc2nnc(N)s2)nc(-c2ccccc2)n1`, for which the INHIBITION came out at -13.3%.

With `CS(=O)(=O)N1CCOCC2(CN(Cc3ccsc3)CCO2)C1` (configuration not stated), the INHIBITION was determined as 0.139%.
